According to the supplement of paper PMC10849652:
Targets with a hit are over-represented here; the source holds about 8,800 in all. About 0.5% of all pairs of compound and target were hits. A number with no mark means an inactive call.

Columns and labels:
Experiment in all cases: log2 fold change, soluble protein after heating vs DMSO (PISA); higher = thermal stabilisation; K562 lysate, 10 uM; active = over 0.2 and 3.5 SD of the protein, either way, in both replicates (recomputed)
[1] = compound: C1=CC=C(C=C1)[C@H](COC2=CC3=C(C=C2)NC(=O)N3)NC(=O)C4=CC=CN(C4=O)CC5=CC(=C(C=C5)F)F
How it was run: (§1)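 Values give the log-two fold change in thermal stability against solvent controls, from duplicates. Crude K562 extract at 1 mg/mL protein, made by dounce homogenisation in PBS pH 7.4 with 1 mM MgCl2, was treated with 10 μM compound for 30 min. After 3 min heating across 48°C-58°C, aliquots were pooled, adjusted to 0.5% NP-40 at 4°C and centrifuged at 21,000xg for 90 min. The supernatant was measured by TMTpro 16plex LC-MS/MS with channel sums equalised.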

[2] = compound: CC1=C(SC2=C1C(=N[C@H](C3=NN=C(N32)C)CC(=O)N)C4=CC=C(C=C4)Cl)C
How it was run: as §1

[3] = compound: CC1=C2C(=CC=C1)N=C(N(C2=O)C3=CC=CC=C3C)CN4C=NC5=C(N=CN=C54)N
How it was run: as §1

[4] = compound: Cc1sc2c(c1C)C(c1ccc(Cl)cc1)=N[C@@H](CC(=O)OC(C)(C)C)c1nnc(C)n1-2
How it was run: as §1

[5] = compound: c1ccc([C@@H]2C[C@H]2NC2CCNCC2)cc1
How it was run: as §1

NDUFS1 isoform 2 (UniProt P28331)
log2 fold change [1]: 0.009
log2 fold change [2]: -0.003
log2 fold change [3]: 0.022
log2 fold change [4]: 0.013
log2 fold change [5]: 0.035

MSH6 (UniProt P52701)
Sequence of UniProt P52701 (P52701 whole entry, looked up): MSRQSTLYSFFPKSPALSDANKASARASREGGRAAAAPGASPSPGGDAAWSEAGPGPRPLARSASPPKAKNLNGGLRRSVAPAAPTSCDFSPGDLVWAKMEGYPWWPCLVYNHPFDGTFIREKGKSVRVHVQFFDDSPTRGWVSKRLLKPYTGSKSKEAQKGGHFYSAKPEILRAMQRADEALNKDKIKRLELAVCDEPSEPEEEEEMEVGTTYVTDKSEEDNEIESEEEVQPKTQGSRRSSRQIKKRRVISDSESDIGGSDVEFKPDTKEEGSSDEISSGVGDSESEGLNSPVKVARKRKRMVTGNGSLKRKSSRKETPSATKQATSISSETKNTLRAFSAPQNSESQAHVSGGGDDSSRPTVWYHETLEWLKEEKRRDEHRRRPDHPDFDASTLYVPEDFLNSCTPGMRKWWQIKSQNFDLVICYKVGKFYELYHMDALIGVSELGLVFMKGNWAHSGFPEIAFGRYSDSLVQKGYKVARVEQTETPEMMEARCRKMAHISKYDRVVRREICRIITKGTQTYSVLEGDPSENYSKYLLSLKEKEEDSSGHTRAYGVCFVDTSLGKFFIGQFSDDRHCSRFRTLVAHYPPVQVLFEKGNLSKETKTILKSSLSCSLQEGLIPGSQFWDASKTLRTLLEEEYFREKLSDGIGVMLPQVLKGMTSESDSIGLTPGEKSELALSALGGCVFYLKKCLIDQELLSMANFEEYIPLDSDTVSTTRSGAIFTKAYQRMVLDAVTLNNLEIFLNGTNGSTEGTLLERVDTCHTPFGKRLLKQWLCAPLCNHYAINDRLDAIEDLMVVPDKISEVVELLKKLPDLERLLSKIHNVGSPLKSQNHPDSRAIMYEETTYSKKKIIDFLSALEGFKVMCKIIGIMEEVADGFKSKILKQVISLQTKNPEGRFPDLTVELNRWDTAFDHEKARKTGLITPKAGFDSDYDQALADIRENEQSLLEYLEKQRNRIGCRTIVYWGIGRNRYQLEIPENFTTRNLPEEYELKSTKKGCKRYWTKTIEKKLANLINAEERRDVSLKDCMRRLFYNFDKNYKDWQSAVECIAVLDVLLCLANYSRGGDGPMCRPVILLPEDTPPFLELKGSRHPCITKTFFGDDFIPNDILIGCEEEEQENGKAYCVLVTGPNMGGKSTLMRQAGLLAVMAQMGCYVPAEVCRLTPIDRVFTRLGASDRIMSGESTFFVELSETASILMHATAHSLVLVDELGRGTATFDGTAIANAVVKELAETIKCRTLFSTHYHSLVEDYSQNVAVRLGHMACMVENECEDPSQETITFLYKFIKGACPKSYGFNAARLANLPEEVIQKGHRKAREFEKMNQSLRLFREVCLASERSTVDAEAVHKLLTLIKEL
log2 fold change [1]: -0.021
log2 fold change [2]: 0.01
log2 fold change [3]: 0.034
log2 fold change [4]: 0.006
log2 fold change [5]: 0.014

NAA16 (UniProt Q6N069)
log2 fold change [1]: 0.027
log2 fold change [2]: 0.01
log2 fold change [3]: 0.168
log2 fold change [4]: 0.065

OSBP (UniProt P22059)
log2 fold change [1]: 0.007
log2 fold change [2]: 0.048
log2 fold change [3]: 0.036
log2 fold change [4]: -0.009
log2 fold change [5]: 0.039

NUDT4 isoform 2 (UniProt Q9NZJ9)
log2 fold change [1]: 0.009
log2 fold change [2]: -0.011
log2 fold change [3]: 0.01
log2 fold change [4]: 0.067
log2 fold change [5]: -0.026

NIPSNAP3A (UniProt Q9UFN0)
log2 fold change [1]: 0.083
log2 fold change [2]: -0.037
log2 fold change [3]: -0.013
log2 fold change [4]: -0.036
log2 fold change [5]: 0.322 (active)

OSGEP (UniProt Q9NPF4)
log2 fold change [1]: -0.007
log2 fold change [2]: 0.031
log2 fold change [3]: 0.036
log2 fold change [4]: 0.063
log2 fold change [5]: 0.011

PAFAH1B3 (UniProt Q15102)
log2 fold change [1]: 0
log2 fold change [2]: 0.042
log2 fold change [3]: 0.045
log2 fold change [4]: 0.047
log2 fold change [5]: 0.014

N6AMT1 (UniProt Q9Y5N5)
log2 fold change [1]: -0.046
log2 fold change [2]: -0.086
log2 fold change [3]: -0.046
log2 fold change [4]: -0.011
log2 fold change [5]: 0.052

NMT1 (UniProt P30419)
log2 fold change [1]: 0.004
log2 fold change [2]: 0.002
log2 fold change [3]: -0.002
log2 fold change [4]: 0.011
log2 fold change [5]: 0.004

OARD1 (UniProt Q9Y530)
log2 fold change [1]: -0.005
log2 fold change [2]: -0.014
log2 fold change [3]: 0.035
log2 fold change [4]: 0.044
log2 fold change [5]: -0.005

NFIC (UniProt P08651)
log2 fold change [1]: 0.023
log2 fold change [2]: 0.018
log2 fold change [3]: -0.056
log2 fold change [4]: 0.052
log2 fold change [5]: -0.177

MSH2 (UniProt P43246)
log2 fold change [1]: 0.018
log2 fold change [2]: -0.006
log2 fold change [3]: 0.028
log2 fold change [4]: 0.001
log2 fold change [5]: 0.065

MYH6 (UniProt P13533)
log2 fold change [1]: -0.552
log2 fold change [2]: 0.239

NUP160 (UniProt Q12769)
log2 fold change [1]: -0.021
log2 fold change [2]: -0.027
log2 fold change [3]: 0.012
log2 fold change [4]: -0.04
log2 fold change [5]: 0.01

PARD3 (UniProt Q8TEW0)
Sequence of UniProt Q8TEW0 (Q8TEW0 whole entry, looked up): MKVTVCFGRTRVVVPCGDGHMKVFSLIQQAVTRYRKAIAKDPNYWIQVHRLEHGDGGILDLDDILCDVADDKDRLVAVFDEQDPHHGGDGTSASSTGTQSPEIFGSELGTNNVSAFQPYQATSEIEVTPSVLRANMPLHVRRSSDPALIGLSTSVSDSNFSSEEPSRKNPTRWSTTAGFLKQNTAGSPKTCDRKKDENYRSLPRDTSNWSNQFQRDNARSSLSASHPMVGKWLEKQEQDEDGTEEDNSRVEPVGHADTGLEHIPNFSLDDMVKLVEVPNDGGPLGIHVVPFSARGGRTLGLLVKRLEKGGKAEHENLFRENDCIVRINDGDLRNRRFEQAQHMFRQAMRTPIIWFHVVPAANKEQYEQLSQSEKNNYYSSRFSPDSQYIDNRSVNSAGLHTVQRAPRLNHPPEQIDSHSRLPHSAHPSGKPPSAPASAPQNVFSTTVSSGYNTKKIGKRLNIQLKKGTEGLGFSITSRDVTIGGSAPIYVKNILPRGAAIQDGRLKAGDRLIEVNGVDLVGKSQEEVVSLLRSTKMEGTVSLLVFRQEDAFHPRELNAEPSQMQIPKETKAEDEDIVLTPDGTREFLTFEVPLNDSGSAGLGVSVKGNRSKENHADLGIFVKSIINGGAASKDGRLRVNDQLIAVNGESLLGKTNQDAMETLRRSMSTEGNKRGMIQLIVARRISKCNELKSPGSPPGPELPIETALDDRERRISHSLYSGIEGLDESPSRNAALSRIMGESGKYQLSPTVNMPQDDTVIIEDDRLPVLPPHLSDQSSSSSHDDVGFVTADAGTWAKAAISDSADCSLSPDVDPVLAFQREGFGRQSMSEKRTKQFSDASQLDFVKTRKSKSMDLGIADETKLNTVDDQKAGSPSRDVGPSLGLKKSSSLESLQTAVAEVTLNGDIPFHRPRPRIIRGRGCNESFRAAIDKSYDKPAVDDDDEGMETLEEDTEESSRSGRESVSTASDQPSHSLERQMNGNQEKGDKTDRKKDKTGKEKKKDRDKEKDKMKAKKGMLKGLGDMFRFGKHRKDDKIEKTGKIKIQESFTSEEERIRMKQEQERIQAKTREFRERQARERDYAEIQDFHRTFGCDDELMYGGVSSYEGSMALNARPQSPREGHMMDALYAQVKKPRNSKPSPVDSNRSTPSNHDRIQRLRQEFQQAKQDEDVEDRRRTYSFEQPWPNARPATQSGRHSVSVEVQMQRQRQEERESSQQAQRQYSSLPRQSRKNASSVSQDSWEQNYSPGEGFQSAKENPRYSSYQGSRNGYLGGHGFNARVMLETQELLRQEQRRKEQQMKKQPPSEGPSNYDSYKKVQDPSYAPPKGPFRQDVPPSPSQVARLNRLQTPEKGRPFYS
log2 fold change [1]: 0.078
log2 fold change [2]: 0.063
log2 fold change [3]: -0.028
log2 fold change [4]: 0.09
log2 fold change [5]: -0.024

NPLOC4 isoform 2 (UniProt Q8TAT6)
log2 fold change [1]: 0.035
log2 fold change [2]: 0.017
log2 fold change [3]: 0.025
log2 fold change [4]: -0.012
log2 fold change [5]: -0.064

NCAPG (UniProt Q9BPX3)
log2 fold change [1]: -0.031
log2 fold change [2]: 0.013
log2 fold change [3]: -0.007
log2 fold change [4]: 0.013
log2 fold change [5]: 0.03

NOSTRIN (UniProt Q8IVI9)
log2 fold change [1]: -0.061
log2 fold change [2]: 0.039
log2 fold change [3]: 0.017
log2 fold change [4]: -0.092
log2 fold change [5]: 0.017

PAIP2 (UniProt Q9BPZ3)
log2 fold change [1]: -0.009
log2 fold change [2]: 0.042
log2 fold change [3]: 0.03
log2 fold change [4]: 0.021
log2 fold change [5]: 0.036

MSH3 (UniProt P20585)
log2 fold change [1]: 0.018
log2 fold change [2]: 0.014
log2 fold change [3]: 0.039
log2 fold change [4]: -0.008
log2 fold change [5]: 0.04

NBEAL2 (UniProt Q6ZNJ1)
log2 fold change [1]: -0.047
log2 fold change [2]: 0.055
log2 fold change [3]: 0.015
log2 fold change [4]: -0.029
log2 fold change [5]: 0.044

NPTN (UniProt Q9Y639)
log2 fold change [1]: 0.026
log2 fold change [2]: -0.045
log2 fold change [3]: -0.038
log2 fold change [4]: -0.018
log2 fold change [5]: -0.006

NR2C2 isoform 2 (UniProt P49116)
log2 fold change [1]: -0.078
log2 fold change [2]: -0.08
log2 fold change [3]: -0.04
log2 fold change [4]: 0.243
log2 fold change [5]: 0.047

MSI2 (UniProt Q96DH6)
Sequence of UniProt Q96DH6 (Q96DH6 whole entry, looked up): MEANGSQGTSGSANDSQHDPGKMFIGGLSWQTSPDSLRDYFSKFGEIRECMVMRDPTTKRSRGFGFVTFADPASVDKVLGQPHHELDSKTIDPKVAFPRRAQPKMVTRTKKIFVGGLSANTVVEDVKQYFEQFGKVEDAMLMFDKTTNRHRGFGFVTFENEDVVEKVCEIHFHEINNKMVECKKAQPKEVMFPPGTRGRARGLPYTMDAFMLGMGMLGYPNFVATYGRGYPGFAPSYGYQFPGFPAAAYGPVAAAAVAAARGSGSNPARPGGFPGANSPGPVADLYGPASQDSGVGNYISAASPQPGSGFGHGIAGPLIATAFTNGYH
log2 fold change [1]: -0.007
log2 fold change [2]: -0.007
log2 fold change [3]: -0.001
log2 fold change [4]: 0.048
log2 fold change [5]: 0.071

OTC (UniProt P00480)
log2 fold change [1]: -0.11
log2 fold change [2]: 0.131
log2 fold change [3]: -0.028
log2 fold change [4]: -0.38
log2 fold change [5]: -2.16 (active)

NAA35 (UniProt Q5VZE5)
log2 fold change [1]: 0.004
log2 fold change [2]: 0.066
log2 fold change [3]: -0.023
log2 fold change [4]: -0.002
log2 fold change [5]: 0.086

NFAT5 isoform 4 (UniProt O94916)
log2 fold change [1]: -0.208
log2 fold change [2]: 0.11

NIFK (UniProt Q9BYG3)
log2 fold change [1]: 0.065
log2 fold change [2]: 0.07
log2 fold change [3]: 0.015
log2 fold change [4]: 0.056
log2 fold change [5]: 0.047

OGFR (UniProt Q9NZT2)
Sequence of UniProt Q9NZT2 (Q9NZT2 whole entry, looked up): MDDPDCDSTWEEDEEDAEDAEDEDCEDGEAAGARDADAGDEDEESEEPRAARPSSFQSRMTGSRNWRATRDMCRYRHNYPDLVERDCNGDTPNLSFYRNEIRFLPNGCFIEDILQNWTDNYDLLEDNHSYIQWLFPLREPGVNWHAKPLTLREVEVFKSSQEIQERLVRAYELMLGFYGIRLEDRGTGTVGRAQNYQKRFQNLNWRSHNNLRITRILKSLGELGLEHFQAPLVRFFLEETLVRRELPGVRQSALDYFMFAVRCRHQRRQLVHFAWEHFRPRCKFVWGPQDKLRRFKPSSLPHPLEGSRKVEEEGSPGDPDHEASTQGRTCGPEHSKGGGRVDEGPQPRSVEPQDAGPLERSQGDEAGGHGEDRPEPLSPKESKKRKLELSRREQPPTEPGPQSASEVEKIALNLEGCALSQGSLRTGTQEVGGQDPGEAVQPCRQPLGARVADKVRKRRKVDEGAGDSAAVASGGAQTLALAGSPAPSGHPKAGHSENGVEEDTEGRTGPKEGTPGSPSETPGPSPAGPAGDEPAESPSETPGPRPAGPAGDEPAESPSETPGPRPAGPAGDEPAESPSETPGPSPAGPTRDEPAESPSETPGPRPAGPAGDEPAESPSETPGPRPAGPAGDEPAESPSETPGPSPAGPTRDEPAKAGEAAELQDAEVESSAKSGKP
log2 fold change [1]: -0.016
log2 fold change [2]: 0.001
log2 fold change [3]: 0.012
log2 fold change [4]: -0.038
log2 fold change [5]: 0.088

NUP133 (UniProt Q8WUM0)
log2 fold change [1]: 0.05
log2 fold change [2]: 0.046
log2 fold change [3]: 0.014
log2 fold change [4]: 0.025
log2 fold change [5]: -0.052

OSBPL6 isoform 5 (UniProt Q9BZF3)
log2 fold change [1]: 0.014
log2 fold change [2]: -0.023
log2 fold change [3]: 0.02
log2 fold change [4]: 0.023
log2 fold change [5]: -0.087

NOC2L (UniProt Q9Y3T9)
log2 fold change [1]: 0.004
log2 fold change [2]: -0.019
log2 fold change [3]: 0.009
log2 fold change [4]: 0.324 (active)
log2 fold change [5]: -0.012

ORC3 isoform 2 (UniProt Q9UBD5)
Sequence of UniProt Q9UBD5 (Q9UBD5 whole entry, looked up): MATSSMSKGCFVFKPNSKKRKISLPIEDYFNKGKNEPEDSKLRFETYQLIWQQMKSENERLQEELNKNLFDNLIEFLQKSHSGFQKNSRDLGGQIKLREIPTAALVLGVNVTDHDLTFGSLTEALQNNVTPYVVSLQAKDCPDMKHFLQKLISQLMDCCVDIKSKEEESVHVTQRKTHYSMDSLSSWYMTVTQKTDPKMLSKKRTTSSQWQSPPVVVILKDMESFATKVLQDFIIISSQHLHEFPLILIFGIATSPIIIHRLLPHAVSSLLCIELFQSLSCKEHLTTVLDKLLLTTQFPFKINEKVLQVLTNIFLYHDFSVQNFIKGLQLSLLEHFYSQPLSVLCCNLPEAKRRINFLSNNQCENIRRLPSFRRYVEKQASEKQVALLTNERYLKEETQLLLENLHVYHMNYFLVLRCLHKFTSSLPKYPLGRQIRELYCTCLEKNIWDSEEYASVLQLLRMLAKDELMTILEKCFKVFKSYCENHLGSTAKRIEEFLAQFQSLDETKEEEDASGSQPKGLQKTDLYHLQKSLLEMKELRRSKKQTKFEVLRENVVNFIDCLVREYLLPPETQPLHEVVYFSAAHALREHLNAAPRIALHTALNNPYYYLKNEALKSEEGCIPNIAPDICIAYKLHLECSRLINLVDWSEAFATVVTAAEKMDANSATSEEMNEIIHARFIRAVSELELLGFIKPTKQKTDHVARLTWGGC
log2 fold change [1]: 0.005
log2 fold change [2]: -0.031
log2 fold change [3]: 0.014
log2 fold change [4]: 0.021
log2 fold change [5]: 0.047

NF1 (UniProt P21359)
log2 fold change [1]: -0.03
log2 fold change [2]: -0.01
log2 fold change [3]: 0.03
log2 fold change [4]: -0.009
log2 fold change [5]: 0.016

MTA1 (UniProt Q13330)
log2 fold change [1]: 0.005
log2 fold change [2]: -0.01
log2 fold change [3]: 0.01
log2 fold change [4]: 0.055
log2 fold change [5]: 0.012

MYO9A isoform 4 (UniProt B2RTY4)
log2 fold change [1]: -0.124
log2 fold change [2]: -0.047
log2 fold change [3]: 0.094
log2 fold change [4]: -0.027
log2 fold change [5]: -0.02

NUDT4 (UniProt Q9NZJ9)
log2 fold change [1]: 0.037
log2 fold change [2]: -0.025
log2 fold change [3]: 0.004
log2 fold change [4]: 0.075
log2 fold change [5]: 0.242

NOSIP (UniProt Q9Y314)
log2 fold change [1]: 0.018
log2 fold change [2]: -0.005
log2 fold change [3]: -0.018
log2 fold change [4]: 0.019
log2 fold change [5]: 0.012

PANK4 (UniProt Q9NVE7)
log2 fold change [1]: -0.009
log2 fold change [2]: -0.025
log2 fold change [3]: 0.026
log2 fold change [4]: 0.003
log2 fold change [5]: -0.013

MYCBP2 (UniProt O75592)
log2 fold change [1]: -0.006
log2 fold change [2]: -0.003
log2 fold change [3]: 0.017
log2 fold change [4]: 0.005
log2 fold change [5]: -0.005

ORC5 (UniProt O43913)
log2 fold change [1]: -0.037
log2 fold change [2]: -0.022
log2 fold change [3]: 0.029
log2 fold change [4]: 0.003
log2 fold change [5]: 0.021

NTMT1 (UniProt Q9BV86)
log2 fold change [1]: -0.01
log2 fold change [2]: -0.036
log2 fold change [3]: -0.019
log2 fold change [4]: 0.02
log2 fold change [5]: 0.098

NAA30 (UniProt Q147X3)
log2 fold change [1]: 0
log2 fold change [2]: 0.018
log2 fold change [3]: 0.033
log2 fold change [4]: 0.02
log2 fold change [5]: -0.013

MTCH2 (UniProt Q9Y6C9)
Sequence of UniProt Q9Y6C9 (Q9Y6C9 whole entry, looked up): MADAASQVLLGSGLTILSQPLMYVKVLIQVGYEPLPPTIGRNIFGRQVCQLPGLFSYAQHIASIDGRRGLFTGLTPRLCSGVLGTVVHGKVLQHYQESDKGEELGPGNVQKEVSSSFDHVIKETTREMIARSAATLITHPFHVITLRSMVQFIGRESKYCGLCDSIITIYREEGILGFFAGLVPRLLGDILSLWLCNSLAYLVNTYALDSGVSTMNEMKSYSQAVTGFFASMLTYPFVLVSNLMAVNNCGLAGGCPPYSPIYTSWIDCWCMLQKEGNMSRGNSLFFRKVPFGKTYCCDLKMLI
log2 fold change [1]: 0.013
log2 fold change [2]: 0.001
log2 fold change [3]: -0.006
log2 fold change [4]: -0.014
log2 fold change [5]: -0.083

MTFP1 (UniProt Q9UDX5)
log2 fold change [1]: 0.005
log2 fold change [2]: -0.058
log2 fold change [3]: 0.03
log2 fold change [4]: 0.079
log2 fold change [5]: -0.222

PARG (UniProt Q86W56)
log2 fold change [1]: -0.011
log2 fold change [2]: -0.006
log2 fold change [3]: -0.005
log2 fold change [4]: -0.004
log2 fold change [5]: 0.091

NADK2 (UniProt Q4G0N4)
log2 fold change [1]: 0.057
log2 fold change [2]: 0.007
log2 fold change [3]: -0.006
log2 fold change [4]: 0.045
log2 fold change [5]: -0.012

MTHFD1, A0A384N5Y3
log2 fold change [1]: -0.003
log2 fold change [2]: -0.002
log2 fold change [3]: 0.015
log2 fold change [4]: 0.018
log2 fold change [5]: 0.071

OGFOD2 (UniProt Q6N063)
log2 fold change [1]: -0.079
log2 fold change [2]: 0.049
log2 fold change [3]: -0.07
log2 fold change [4]: 0.033
log2 fold change [5]: 0.076

PBK (UniProt Q96KB5)
Sequence of UniProt Q96KB5 (Q96KB5 whole entry, looked up): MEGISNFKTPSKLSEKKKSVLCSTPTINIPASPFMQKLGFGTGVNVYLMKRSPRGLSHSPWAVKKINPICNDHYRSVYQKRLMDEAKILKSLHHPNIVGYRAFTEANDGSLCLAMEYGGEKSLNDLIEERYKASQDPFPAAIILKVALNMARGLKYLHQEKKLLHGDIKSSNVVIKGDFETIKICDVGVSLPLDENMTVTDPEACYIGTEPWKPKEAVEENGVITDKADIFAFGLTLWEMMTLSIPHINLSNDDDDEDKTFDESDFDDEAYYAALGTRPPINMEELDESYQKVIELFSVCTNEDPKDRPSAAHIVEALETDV
log2 fold change [1]: -0.002
log2 fold change [2]: 0.006
log2 fold change [3]: 0.006
log2 fold change [4]: 0.023
log2 fold change [5]: 0.029

MRPS12 (UniProt O15235)
log2 fold change [1]: 0
log2 fold change [2]: 0.019
log2 fold change [3]: 0.053
log2 fold change [4]: 0.039
log2 fold change [5]: 0.026

NCAPH (UniProt Q15003)
log2 fold change [1]: -0.025
log2 fold change [2]: 0.015
log2 fold change [3]: 0.021
log2 fold change [4]: -0.023
log2 fold change [5]: 0.024

NELFCD (UniProt Q8IXH7)
log2 fold change [1]: -0.035
log2 fold change [2]: 0.023
log2 fold change [3]: 0.018
log2 fold change [4]: 0.003
log2 fold change [5]: 0.025
